Results filed as inconclusive are left out. Unmarked numbers belong to inactive results. Active and inactive are the calls of the source. Calls follow the shape of the dose curve; as a rule, active = well fitted curve in the direction sought with a large enough effect; inconclusive = small, poorly fitted or top-dose-only effect, or another doubt; inactive = no such curve, though single readings can be large; an effect the other way counts as inactive or inconclusive.

The subject of one assay is Hek293T. Kind of assay: Primary qHTS to identify gynecologic anti-cancer compounds using libraries of approved drugs and bioactive compounds (AID 1345084). Also: nearly all actives have a fitted effect of over 55% in size. Particulars: Gynecologic cancer cell panel viability, ATPlite luminescence, 48 h, control line for the selectivity index; series mostly up to 57.5 µM. The gist of the method:
(§1)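 Cell viability after 48 h drug treatment, ATPlite luminescence readout; five doses.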
For orientation: qHTS replaces the single test concentration by a dilution series.

The next assay relates to JEG-3. The assay is described as above. Particulars: Gynecologic cancer cell panel viability, ATPlite luminescence, 48 h; series mostly up to 57.5 µM. The method, boiled down: as §1
On the technique in general: Cellular ATP, detected with luciferase, serves as a proxy for viable cell number.

The subject of a further assay is OV90. The assay is described as above. Particulars: Gynecologic cancer cell panel viability, ATPlite luminescence, 48 h; series mostly up to 57.5 µM. The method, boiled down:
as §1

The next assay has as its system PA-1. Described as above. Particulars: Gynecologic cancer cell panel viability, ATPlite luminescence, 48 h; series mostly up to 57.5 µM. The gist of the method:
as §1

The next assay has as its system SKOV3. Described as above. The conditions noted are these: Gynecologic cancer cell panel viability, ATPlite luminescence, 48 h; series mostly up to 57.5 µM. The method, boiled down: as §1
The test system of a further assay is Tov-21-G. Described as above. Particulars: Gynecologic cancer cell panel viability, ATPlite luminescence, 48 h; series mostly up to 57.5 µM. The method, boiled down:
as §1

For another assay, the system named is Tov112D. The assay is described as above. Particulars: Gynecologic cancer cell panel viability, ATPlite luminescence, 48 h; series mostly up to 57.5 µM. The gist of the method:
as §1

The nature of assay [1]: Drug repurposing screens with cells derived from glioblastoma tumor samples (AID 1345199). Also: nearly all actives have a fitted effect of over 40% in size. Also: potency is read from the fitted curve at half-maximal effect. Particulars: GBM patient neurospheres viability, ATP luminescence, 48 h. The gist of the method: (§2)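 Four patient lines of CD133+ GBM neurospheres were screened at several concentrations; hits were retested in those lines plus three slower-growing GBM lines, using 48-hour treatment and ATP-based viability.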

A further assay relates to astro. The description is as above. Particulars: viability, ATP luminescence, 48 h; series mostly up to 45.9 µM. The gist of the method: as §2
Where [2] appears, read: at 45.9 µM (top of the series), tumour line B.
[3] abbreviates: at 45.9 µM (top of the series), tumour line D.
Setting [4] is: at 46 µM (top of the series), tumour line A.
[5] abbreviates: at 46.1 µM (top of the series), tumour line C.
Where [6] appears, read: at 20 µM (top of the series), tumour line C.
The mark [7] stands for this setting: at 21.2 µM (top of the series), tumour line B.
Where [8] appears, read: at 21.2 µM (top of the series), tumour line D.
[9] abbreviates: at 21.3 µM (top of the series), tumour line A.
% is scaled to controls: 0 for no effect and ±100 for the full control effect.

For the molecule `C[C@@H](O)[C@H]1C(=O)N2C(C(=O)O)=C(S[C@@H]3CN[C@H](CNS(N)(=O)=O)C3)[C@H](C)[C@H]12`, the Potency entry with Hek293T, in the assay on JEG-3, with OV90, in the assay with PA-1, in the assay with SKOV3 and in the assay with Tov-21-G was “inactive” in each case. For the same molecule, the Potency result with Tov112D and in the assay on astro was “inactive” throughout. Moreover, the activity, negative = cell killing was -1.99% in assay [1] (setting [2]), 1.38% in assay [1] (setting [3]), -14.9% in assay [1] (setting [4]) and -16.7% in [1] (setting [5]).
On to `FC(F)(F)C(F)(F)C(F)(F)C(F)(F)C(F)(F)C(F)(F)C(F)(F)C(F)(F)Br`, for which the Potency entry in the assay with Hek293T, in the assay with JEG-3, with OV90, with PA-1, with SKOV3 and in the assay on Tov-21-G was “inactive” each time. Further, the Potency result in the assay on Tov112D and in the assay with astro was “inactive” each time. The activity, negative = cell killing in [1] (setting [2]) is -8.68%; in assay [1] (setting [3]), -7.68%; in [1] (setting [4]), -17.2%; in [1] (setting [5]), 5.77%.
On to `CC(C)Cc1ccc(CC(=O)O)cc1`, for which the Potency result in the assay with Hek293T, in the assay with JEG-3, in the assay on OV90, with PA-1, in the assay with SKOV3 and in the assay with Tov-21-G was “inactive” in each case. Besides, the Potency entry in the assay on Tov112D and in the assay on astro was “inactive” each time. For the same molecule, the activity, negative = cell killing is -12.1% in assay [1] (setting [2]), -2.06% in assay [1] (setting [3]), -12.4% in assay [1] (setting [4]) and 9.2% in assay [1] (setting [5]).
With `NCc1ccccc1Sc1ccccc1CO`, the Potency result with Hek293T, with JEG-3, in the assay with OV90, with PA-1, with SKOV3 and in the assay on Tov-21-G was “inactive” in each case. Besides, the Potency result with Tov112D and in the assay on astro was “inactive” each time. Further, the activity, negative = cell killing is -12.4% in assay [1] (setting [2]), -24% in [1] (setting [3]) and -18% in assay [1] (setting [5]). The Potency in [1] (tumour line A) is 35.5 µM (active).
On to `CCOCCn1c(N2CCCN(C)CC2)nc2ccccc21`, for which the Potency entry with Hek293T, with JEG-3, with OV90, in the assay on PA-1, in the assay with SKOV3 and in the assay with Tov-21-G was “inactive” in each case. Further, the Potency entry in the assay on Tov112D and in the assay on astro was “inactive” each time. Moreover, the activity, negative = cell killing is -14.8% in assay [1] (setting [2]), -9.28% in assay [1] (setting [3]) and -16% in assay [1] (setting [5]). Also, in [1] (tumour line A), the Potency is 17.8 µM (active).
Turning to `Nc1ccc(S(=O)(=O)Nc2cnc3ccccc3n2)cc1`, the Potency entry with Hek293T, in the assay on JEG-3, with OV90, in the assay on PA-1, with SKOV3 and in the assay on Tov-21-G was “inactive” in each case. The Potency result with Tov112D and with astro was “inactive” in each case. Further, the activity, negative = cell killing is 0.475% in [1] (setting [2]), 3.34% in assay [1] (setting [3]), -15.8% in [1] (setting [4]) and 4.45% in [1] (setting [5]).
As to `CCN(CC)CCNC(=O)COc1ccc(OC)cc1`, the Potency entry in the assay with Hek293T, with JEG-3, with OV90, in the assay with PA-1, in the assay with SKOV3 and with Tov-21-G was “inactive” throughout. The Potency result in the assay with Tov112D and with astro was “inactive” each time. Besides, the activity, negative = cell killing was -17.2% in assay [1] (setting [2]), -10.2% in assay [1] (setting [3]), -59% in assay [1] (setting [4]) and -17.2% in assay [1] (setting [5]).
As to `CCCCC(CC)COC(=O)/C=C/c1ccc(OC)cc1` (stereo not given), the Potency entry in the assay on Hek293T, in the assay on JEG-3, in the assay with OV90, with PA-1, in the assay with SKOV3 and in the assay with Tov-21-G was “inactive” each time. Further, the Potency result in the assay on Tov112D and in the assay on astro was “inactive” in each case. For the same molecule, the activity, negative = cell killing in assay [1] (setting [2]) is -11.8%; in assay [1] (setting [3]), -6.07%; in [1] (setting [4]), -26.1%; in assay [1] (setting [5]), 6.67%.
Regarding `COc1ccc(-c2cc(C(F)F)nn2-c2ccc(S(N)(=O)=O)cc2)cc1F`, the Potency entry in the assay on Hek293T, in the assay on JEG-3, in the assay with OV90, in the assay on PA-1, with SKOV3 and in the assay on Tov-21-G was “inactive” each time. In addition, the Potency entry in the assay on Tov112D and with astro was “inactive” in each case. Further, the activity, negative = cell killing in [1] (setting [2]) was -10.4%; in assay [1] (setting [3]), -9.89%; in assay [1] (setting [4]) it was -29.7%; in assay [1] (setting [5]) it was 2.98%.
With `CCC1NC(=O)c2cc(S(N)(=O)=O)c(Cl)cc2N1` (stereo not given), the Potency result with Hek293T, with JEG-3, in the assay with OV90, with PA-1, with SKOV3 and in the assay on Tov-21-G was “inactive” in each case. Moreover, the Potency entry in the assay on Tov112D and in the assay with astro was “inactive” throughout. Moreover, the activity, negative = cell killing is -6.38% in assay [1] (setting [6]), -2.62% in assay [1] (setting [7]), -14.7% in [1] (setting [8]) and -12.3% in assay [1] (setting [9]).
On to `CC(C)(C)NCC(O)COc1cccc2c1C[C@H](O)[C@H](O)C2` (stereo not given in full), for which the Potency result in the assay with Hek293T, in the assay with JEG-3, in the assay with OV90, in the assay on PA-1, in the assay with SKOV3 and in the assay on Tov-21-G was “inactive” in each case. The Potency entry with Tov112D and in the assay with astro was “inactive” in each case. Moreover, the activity, negative = cell killing in assay [1] (setting [6]) was -4.25%; in assay [1] (setting [7]), -2.25%; in [1] (setting [8]), -3.22%; in assay [1] (setting [9]) it was -16.2%.
As to `CCc1ccc(C(=O)C(C)CN2CCCCC2)cc1` (stereo not given), the Potency result in the assay with Hek293T, with JEG-3, in the assay with OV90, in the assay with PA-1, in the assay with SKOV3 and in the assay on Tov-21-G was “inactive” throughout. The Potency result in the assay with Tov112D and in the assay on astro was “inactive” each time. Moreover, the values for the activity, negative = cell killing in assay [1] (setting [2]), in [1] (setting [3]) and in [1] (setting [5]) were -6.35%, -22.1% and -19%, respectively. In assay [1] (tumour line A), the Potency is 17.8 µM (active).
With `COc1cc(O)c(C(=O)c2ccccc2)cc1S(=O)(=O)O`, the Potency result with Hek293T, in the assay with JEG-3, with OV90, in the assay with PA-1, with SKOV3 and in the assay with Tov-21-G was “inactive” each time. In addition, the Potency result in the assay with Tov112D and with astro was “inactive” each time. Further, the activity, negative = cell killing in assay [1] (setting [2]) was -4.01%; in assay [1] (setting [3]), -5.06%; in assay [1] (setting [4]) it was -20.9%; in assay [1] (setting [5]), 6.07%.
Take `CCO[C@@H]1O[C@H](C(COCc2ccccc2)OCc2ccccc2)[C@H](OCc2ccccc2)[C@H]1O` (stereo not given in full): the Potency result in the assay with Hek293T, in the assay on JEG-3, with OV90, with PA-1, in the assay on SKOV3 and with Tov-21-G was “inactive” each time. Besides, the Potency result with Tov112D and with astro was “inactive” each time. The figures for the activity, negative = cell killing in assay [1] (setting [6]), in assay [1] (setting [7]) and in assay [1] (setting [8]) were -1.34%, -8.94% and -23.7%, respectively. Further, the Potency in assay [1] (tumour line A) is 14.1 µM (active).
In the case of `NS(=O)(=O)c1cc2c(cc1Cl)NC(CC1CCCC1)NS2(=O)=O` (stereo not given), the Potency entry with Hek293T, in the assay on JEG-3, in the assay with OV90, in the assay on PA-1, in the assay with SKOV3 and in the assay on Tov-21-G was “inactive” throughout. In addition, the Potency result in the assay on Tov112D and in the assay on astro was “inactive” each time. Further, the activity, negative = cell killing in assay [1] (setting [6]) was -10.8%; in assay [1] (setting [7]), -9.27%; in assay [1] (setting [8]), -11%; in assay [1] (setting [9]), -13.5%.

The record behind these values is PubChem BioAssay (NCATS).
